The Inhibition is the share of the control response that was lost under treatment. Low readings indicate a response near the control, high ones a response far below the control.

The subject of one experiment is Plasmodium falciparum. The experiment is described as follows: GSK_TCMDC: Inhibition of Plasmodium falciparum 3D7 in whole red blood cells, using parasite LDH activity as an index of growth. Test compounds present at 2uM. The format is functional.
`O=C(NCCc1ccccc1)[C@H](Cc1ccccc1)Nc1ccnc(NCC2CCCCC2)n1.O=C(O)C(F)(F)F` yielded an Inhibition of 86%.

As for `N=C(Nc1nc(-c2ccccn2)cc2ccccc12)c1cccc(Cl)c1`, the Inhibition is 100%. Same read-out and setting: with `NCc1cccc(-c2ccccc2CNC2CCN(Cc3ccccc3)CC2)c1.O=C(O)C(F)(F)F` the figure was 94%; with `CCN(CCCN1CCCCC1)c1cc(C)nc(Nc2ccc(C)cc2Br)n1.O=C(O)C(F)(F)F`, 95%.

The subject of the next experiment is Plasmodium falciparum. The experiment is described as follows: GSK_TCMDC: Inhibition of Plasmodium falciparum Dd2 in whole red blood cells, using parasite LDH activity as an index of growth. Test compounds present at 2uM. The format is functional.
Consider `Cl.O=C(Nc1ccccc1Br)N[C@@H]1CCN(c2ccnc3ccccc23)C1`, for which the Inhibition was found to be 90%. As to `CC(C)(C)N1CCC(N(Cc2ccc(-c3ccc(C(F)(F)F)cc3)cc2)C(=O)Cn2c(CCc3cccc(F)c3F)nc(=O)c3cccnc32)CC1.O=C(O)C(O)C(O)C(=O)O`, the Inhibition is 53%. Turning to `O=C(c1ccc([N+](=O)[O-])o1)N1CCC(Cc2ccc(C(F)(F)F)cc2)CC1`, the Inhibition worked out at 99%. On the same count and under the same terms, for `CN1CCN(c2ccnc3cc4c(cc23)N(Cc2ccccc2)CC4)CC1` the value was 27%; for `O=C(/C=C/c1ccc(Cl)c(Cl)c1)NCCCCCN1CCC(NC(=O)Nc2ccc(Oc3ccccc3)cc2)C1` (centres undefined), 6%; for `O=C(NCc1ccc(C(=O)NCc2cccc3ccccc23)cc1)c1ccc(O)c(-c2ccc(Cl)c(Cl)c2)c1`, 31%. Still for that read-out and setting: for `COc1ccc(Nc2cc(C)c3cc(NC(=O)c4ccncc4)ccc3n2)cc1` the value was 26%. The same measure, in the same setting: with `COc1ccc(S(=O)(=O)Nc2ccc(C(=O)NCc3ccc(C(F)(F)F)cc3)cc2)cc1N1CCN(CC2CC2)CC1.O=C(O)C(F)(F)F` the figure was 1%. Compound `Br.C=CCc1cccc(OC)c1OCCCON1C(=N)N=C(N)NC1(C)C` registered an Inhibition of 95%. The same measure, in the same setting: with `Cc1ccnc(NC(c2cccc(Cl)c2Cl)c2ccc3cccnc3c2O)c1` (centres undefined) the figure was 38%; with `Cl.NC1=NC(c2ccccc2)N(c2ccc(Cl)c(Cl)c2)C(N)=N1` (centres undefined), 0%. Same read-out and setting: with `CC(CCCCC(=O)Nc1ccc(CC(C)NCCc2cccc(Cl)c2)cc1)NCCc1cccc(Cl)c1` (centres undefined) the figure was 0%; with `O=C(NC1CCCCC1)N(Cc1ccc(-c2cccc(CNCc3ccc4c(c3)OCO4)c2)cc1)C1CCN(Cc2ccccc2)CC1.O=C(O)C(F)(F)F`, 72%; with `COc1cc(C(=O)NCCCN2CCN(c3cc(Cl)ccc3OC)CC2)ccc1-c1nc2cc(Cl)c(Cl)cc2[nH]1`, 99%. Same read-out and setting: with `O=C(/C=C/c1ccccc1O)NCCCCCN1CCC(c2c[nH]c3ccccc23)CC1` the figure was 1%; with `O=C(c1ccc(F)c(F)c1)N1CCOC(CCN2CCC(c3ccccc3)CC2)(c2ccc(Cl)c(Cl)c2)C1` (centres undefined), 75%. In turn, `CCCC(C(=O)OCCN(CC)CC)(c1ccc(Cl)cc1)c1ccc(Cl)cc1.Cl` displayed an Inhibition of 87%.

As to `Cc1ccc(Nc2nccc(Nc3ccc4c(c3)nc(Nc3cc(C(C)(C)C)on3)n4C)n2)cc1S(C)(=O)=O`, the Inhibition amounted to 99%. On the same count and under the same terms, for `O=C(NCC1CCN(Cc2ccc3c(c2)OCCO3)C1)c1cc(-c2cccc(C(F)(F)F)c2)cs1.O=C(O)C(F)(F)F` (centres undefined) the value was 1%. On the same count and under the same terms, for `Cc1cccc(N2CCN(C3CCC(NC(=O)c4cc5ccccc5[nH]4)CC3)CC2)c1C` (centres undefined) the value was 21%; for `COc1cc(OC)cc(C(=O)Nc2cccc(-c3cn4ccc(C)cc4n3)c2)c1`, 45%.

For `N#Cc1cc([N+](=O)[O-])ccc1-n1nc(C(N)=O)n(Cc2cccc(F)c2)c1=S`, the Inhibition amounted to 100%. Same read-out and setting: with `CC(=O)N1CCC(C(=O)Nc2ccc(-c3cccc(-c4nc5cccc(C)c5[nH]4)c3)cc2)CC1` the figure was 27%; with `CCCCCC(NCCCC)c1ccc(OCCOc2ccc(C(CCCCC)NCCCC)cc2)cc1.Cl` (centres undefined), 96%; with `CCC[C@@H]([C@@H](CC1CCCCC1)C(=O)N[C@H](C(=O)Nc1ccccn1)[C@H](C)CC)N(O)C=O`, 87%. `CC(Nc1cc(-c2ccccn2)nc(-c2ccccn2)n1)c1ccccc1` (centres undefined) registered an Inhibition of 98%. The same measure, in the same setting: with `COc1ccc2c(c1C1CCN(CCCCNC(=O)c3ccc(-c4ccc(Cl)cn4)cc3)CC1)CCCC2` the figure was 49%; with `CC(C)(C)c1ccc(CNC(=O)c2ccc(-c3nc4cc(C(C)(C)C)ccc4[nH]3)cc2)cc1`, 49%; with `Cc1ccc(NC(=O)c2ccc(Cl)c(Cl)c2)cc1-c1ccc(C(=O)Nc2ccncc2)cc1`, 79%.

For the compound `Cc1cccc2nc(-c3cccc(-c4cccc(NC(=O)c5c[nH]cn5)c4)c3)[nH]c12`, the Inhibition came to 91%. The same measure, in the same setting: for `Cc1nnc(-c2ccc3ccccc3c2)c2cn(-c3cccc([N+](=O)[O-])c3)nc12` the value was 67%. The compound `Cl.N#Cc1cccc(/C=C/C(=O)NC2CCC(CCN3CCc4ccc(-c5cnccn5)cc4CC3)CC2)c1` (centres undefined) returned an Inhibition of 47%. `O=C1c2cc(I)ccc2SC1c1ccccc1` (centres undefined): the Inhibition amounted to 98%. For `CC(=O)N1CCN(c2ccc(NC(=O)c3oc(-c4ccccc4)nc3C(F)(F)F)cn2)CC1`, the Inhibition is on record as 93%.

Regarding `Cc1ccc(NC(=O)c2ccc(N3CCN(c4ccncc4)CC3)cn2)cc1F.O=C(O)C(F)(F)F`, the Inhibition is 77%. On the same count and under the same terms, with `CN(C)c1ccc(CN2CCC(CNC(=O)c3cc(-c4cccc(F)c4)cs3)C2)cc1.O=C(O)C(F)(F)F` (centres undefined) the figure was 13%. The same measure, in the same setting: for `O=C(NCCc1ccccc1)[C@H](Cc1ccccc1)Nc1ccnc(NCC2CCCCC2)n1.O=C(O)C(F)(F)F` the value was 53%; for `N=C(Nc1nc(-c2ccccn2)cc2ccccc12)c1cccc(Cl)c1`, 99%; for `NCc1cccc(-c2ccccc2CNC2CCN(Cc3ccccc3)CC2)c1.O=C(O)C(F)(F)F`, 4%. On the same count and under the same terms, for `CCN(CCCN1CCCCC1)c1cc(C)nc(Nc2ccc(C)cc2Br)n1.O=C(O)C(F)(F)F` the value was 27%.

The values above are taken from ChEMBL document CHEMBL1157539, “Thousands of chemical starting points for antimalarial lead identification” (Nature, 2010).
